Screens (PubChem)
G9a inh: inhibitors of human histone lysine methyltransferase G9a. G9a H3K9 monomethylation, AlphaScreen, 2 h. 350,000 compounds, 8.8% hits. Potency, µM (series often up to 102 µM), usual class: inhibitors. AID 504332; note: nearly all actives have a fitted effect of over 75% in size
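Methyltransferase reactions run at room temperature for 2 h (20 nM enzyme, 500 nM biotin-H3K9 peptide, 20 uM SAM) after a 15 min compound preincubation; product detected by AlphaScreen beads and anti-H3K9me1 antibody.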
BAZ2B inh: inhibitors of human BAZ2B bromodomain; 360,000 compounds, 4.4% hits; Potency, µM (top dose mostly 114 µM), usual class: inhibitors; AlphaScreen BAZ2B-H3K14Ac peptide displacement; AID 504333; Q9UIF8; note: nearly all actives have a fitted effect of over 60% in size
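AlphaScreen luminescence quantifies BAZ2B engagement of H3K14Ac peptide; the protein and biotinylated peptide are both at 50 nM final, buffer PBS pH 7.4 with 0.01% Tween-20, all steps at room temperature.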
JMJD2A Tudor: inhibitors of human JMJD2A Tudor domain | O75164 | AlphaScreen JMJD2A-Tudor / H3K4me3 peptide binding | Potency, µM (titrated, usually from 114 µM), hits mostly inhibitors | 390,000 compounds, 4.4% hits; note: nearly all actives have a fitted effect of over 50% in size
Sfp PPTase inh: Sfp phosphopantetheinyl transferase inhibition. 310,000 compounds, 3.5% hits. Potency, µM, usual class: inhibitors. Biochemical Sfp PPTase activity, qHTS. Q9F4F7. AID 1490;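 note: the enzyme is Sfp with the accession as filed and its product quenches rhodamine fluorescence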
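With Hepes-Na pH 7.6 buffer containing 10 mM MgCl2, Sfp (15 nM) modified BHQ-2-YbbR (12.5 uM) using rhodamine-CoA (5 uM). Two reads 30 minutes apart at 525/598 nm yielded each well's rate.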
HP1b chromo inh: inhibitors of HP1-beta chromodomain binding to methylated histone tails; AID 540317; AlphaScreen HP1-beta / biotin-H3K9me3 peptide binding; 390,000 compounds, 0.56% hits; Potency, µM (doses to about 114 µM), most hits filed as inhibitors; note: nearly all actives have a fitted effect of over 70% in size
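AlphaScreen: HP1-beta (50 nM) preformed 30 min with biotin-H3(1-18)K9me3 peptide (50 nM) in PBS pH 7.4, 0.01% Tween-20. Compound added for 30 min at RT, then streptavidin donor/nickel chelate acceptor beads (10 ug/mL) for 30 min.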
Each line names hits and unclear results; the compound was inactive in the other large screens; ! = a repeat was not active. Hits are enriched below; roughly 12% of the tested compounds scored in any of these assays. Calls come from the whole dose curve; as a rule, active = well fitted curve in the direction sought with a large enough effect; inconclusive = small, poorly fitted or top-dose-only effect, or another doubt; inactive = no such curve, though single readings can be large; an effect the other way counts as inactive or inconclusive.

O=S(=O)(/N=C(\Sc1ccc(Cl)cc1)c1ccccc1)c1ccccc1	Sfp PPTase inh 56.2µM
COc1cccc(CN2CCNC(=O)C2CC(=O)NC2CCCCC2)c1OC (stereo not drawn)	G9a inh 35µM
O=C(Nc1ccc(N2CCOCC2)cc1)C1CCCN(S(=O)(=O)c2cccc(C(F)(F)F)c2)C1 (stereo not drawn)	none
O=C(COC(=O)CSc1ccccc1)NCCNC(=O)COC(=O)CSc1ccccc1	G9a inh inconclusive (no result: Sfp PPTase inh)
COc1ccc(-c2nc(CCl)cs2)cc1OC	G9a inh 20µM, JMJD2A Tudor inconclusive
Cc1[nH]c(N=Nc2ccccc2)nc1N=Nc1ccccc1	G9a inh 7.94µM, BAZ2B inh 6.31µM, JMJD2A Tudor 7.94µM, HP1b chromo inh inconclusive
CC(C)Sc1n[nH]c2nc3c(c(=O)n12)C1(CCCC1)Cc1ccccc1-3	G9a inh inconclusive (no result: JMJD2A Tudor, HP1b chromo inh)
CCCCCCCC(=O)Nc1cc(C(=O)NCCC)ccc1N1CCC2(CC1)CC(c1cccc(Br)c1)=NO2	JMJD2A Tudor inconclusive (no result: Sfp PPTase inh)
C#CCOCCOCCOCCNc1nc(N2CCN(C(=O)Cn3cc(CCCN=C(N)N)nn3)CC2)nc(N2CCN(C(=O)Cn3cc(CCCN=C(N)N)nn3)CC2)n1	G9a inh 25.1µM, BAZ2B inh inconclusive (no result: JMJD2A Tudor, HP1b chromo inh)
O=[N+]([O-])c1cccc(-c2nnc(-c3ccccc3)o2)c1	none
Cc1c(NC(=O)COC(=O)/C=C/c2cccc(Br)c2)c(=O)n(-c2ccccc2)n1C	none (no result: Sfp PPTase inh)
CCc1c(C)c2ccc(OCC(N)=O)cc2oc1=O	none
CCOc1ccc(NC(=O)CSc2nc(O)c(C)c(=O)n2-c2ccc(F)cc2)cc1	G9a inh inconclusive
O=c1[nH]c2cnn(-c3ccccc3)c2c(=O)n1O	JMJD2A Tudor 56µM (no result: G9a inh, BAZ2B inh, Sfp PPTase inh)
COc1ccc(C(=O)NNC(=S)Nc2ccccc2)cc1	G9a inh 45µM
Cc1csc(=Nc2c(C)n(C)n(-c3ccccc3)c2=O)n1Cc1ccccc1	none
CCCOC(=O)c1ccc(NC(=O)C2C3CCC(C3)C2C(=O)O)cc1 (stereo not drawn)	none
CO/N=C(/C(=O)N[C@@H]1C(=O)N2C(C(=O)O)=CCS[C@H]12)c1cnc(N)s1	Sfp PPTase inh 79.4µM (no result: G9a inh, JMJD2A Tudor, HP1b chromo inh)
Nc1nc(CSC(=S)N2CCN(c3ccccc3)CC2)nc(Nc2ccc(F)cc2)n1	G9a inh inconclusive, BAZ2B inh inconclusive, JMJD2A Tudor 56µM, HP1b chromo inh inconclusive
COc1ccc(OC)c(-c2csc(NC(=O)Cc3ccc(OC)c(OC)c3)n2)c1	G9a inh 50.1µM, BAZ2B inh inconclusive, JMJD2A Tudor inconclusive
Cc1cccn2c(=O)nc(SCC(=O)N3CCCCC3)nc12	none (no result: Sfp PPTase inh)
COc1ccc([N+](=O)[O-])c(S(=O)(=O)c2ccc(Cl)cc2)n1	G9a inh 18µM, Sfp PPTase inh inconclusive
Cc1ccc(CNC(=O)Cc2nc3nc(C)cc(C)n3n2)cc1	none
Cc1ccsc1C(=O)NNC(=O)Nc1ccc(Cl)c(Cl)c1	none
Cc1cccc(CSc2nc3c(cc2C#N)CCC3)c1	none
C=CCSC1=N/C(=C\c2ccc3c(c2)OCO3)C(=O)S1	none
c1ccc(-n2c(Cc3cn4ccsc4n3)nnc2N2CCOCC2)cc1	G9a inh inconclusive, BAZ2B inh inconclusive, JMJD2A Tudor 50.1µM
Cc1ccccc1NCC(=O)N/N=C\C=C\c1cccc([N+](=O)[O-])c1	G9a inh inconclusive, BAZ2B inh inconclusive, JMJD2A Tudor 50.1µM
COc1ccc(NC(=O)C(OC)c2ccccc2)cc1Cl (stereo not drawn)	none
COc1ccc(C2C(C(=O)Nc3ccc(Cl)cc3)=C(C)Nc3nc(SCc4cccc(C)c4)nn32)cc1OC (stereo not drawn)	BAZ2B inh inconclusive (no result: Sfp PPTase inh)
CC(=O)c1ccc(NC(=O)c2noc3c2CCC3)cc1	G9a inh 39.8µM, BAZ2B inh 56.2µM, HP1b chromo inh inconclusive
O=C(Nc1cc(C(F)(F)F)ccc1N1CCOCC1)C1Cc2ccccc2CN1C(=O)c1ccco1 (stereo not drawn)	G9a inh inconclusive, Sfp PPTase inh 28µM
CCNC(=S)NS(=O)(=O)c1ccc(C)cc1	G9a inh 31.6µM, Sfp PPTase inh inconclusive
COc1ccc(N2CCN(c3nc4ccccc4n3CC(=O)c3ccccc3)CC2)cc1	G9a inh 14µM, BAZ2B inh inconclusive, JMJD2A Tudor inconclusive, Sfp PPTase inh inconclusive, HP1b chromo inh inconclusive
CCS(=O)(=O)c1cc([N+](=O)[O-])c(Sc2ccccc2NC(C)=O)s1	G9a inh 1.12µM, JMJD2A Tudor 20µM, Sfp PPTase inh 0.447µM
CCOC(=O)c1cc(S(=O)(=O)N2CCN(c3cccc(C)c3)C(C)C2)[nH]n1 (stereo not drawn)	G9a inh 14.1µM, BAZ2B inh inconclusive, JMJD2A Tudor inconclusive (no result: Sfp PPTase inh)
Cc1ccc(S(=O)(=O)c2c(N)n(CCCN(C)C)c3nc4ccccc4nc23)cc1	none
